C diff growth: blocks growth of Clostridium difficile; Clostridium difficile clinical isolate growth, OD600, 24 h; active compounds read low; growth activity, negative = inhibition, % at 16 µg/mL (by protocol); actives 0.25% (n = 86,000); AID 1259249;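 active = mean growth activity at or below -80% and every replicate also at or below -80%; inconclusive = mean at or below -80% but some replicate above -80%; inactive = mean growth activity above -80%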
T cruzi growth-1: inhibitors of T. cruzi proliferation; T. cruzi beta-gal in NIH3T3, GalScreen luminescence, 90 h; inhibition, % at 8.34 µM; actives 5.9% (n = 77,000);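 active = mean inhibition above about 93%, with at least 55% of replicates each passing it, limit read from the data, passing the limit was not always enough; inconclusive = only one of those two conditions holds; inactive = neither condition holds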
Pf Dd2 inh: P. falciparum Dd2 growth inhibition. SYBR Green, 72 h; active compounds read low. activity change, % at 10 µM. actives 2.3% (n = 94,000); in the data active = activity change below about -80%; inconclusive = no clear call, values can overlap the other calls
T cruzi growth-2: inhibitors of T. cruzi proliferation; shares compounds with T cruzi growth-1; T. cruzi beta-gal in NIH3T3, GalScreen luminescence, 90 h; inhibition, % at 8.35 µM; actives 72% (n = 5,600);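 active = mean replicate inhibition above about 95% and at least 55% of replicates individually reaching it, limit read from the data; inconclusive = only one of the two criteria is met; inactive = neither criterion is met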
T cruzi growth-3: inhibitors of T. cruzi proliferation | actives 21% (n = 5,600) | inhibition, % at 2.09 µM | T. cruzi beta-gal in NIH3T3, GalScreen luminescence, 90 h | shares compounds with T cruzi growth-1;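 active = mean inhibition above about 95%, with at least 55% of replicates also reaching it, limit read from the data; inconclusive = meets just one of the two conditions; inactive = meets neither condition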
NIH3T3 tox: cytotoxicity in mouse NIH/3T3 fibroblasts | shares compounds with T cruzi growth-1 | NIH/3T3 viability, CellTiter-Glo ATP luminescence, 90 h | cytotoxicity (signal decrease), % at 8.35 µM | actives 14% (n = 5,600);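 active = mean signal decrease across replicates above about 35% based on untreated-well scatter, with enough replicates individually passing, limit read from the data; inconclusive = no rule stated though some were filed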
NIH3T3 tox 2: cytotoxicity in mouse NIH/3T3 fibroblasts | shares compounds with T cruzi growth-1 | NIH/3T3 viability, CellTiter-Glo ATP luminescence, 90 h | inhibition, % at 24.9 µM | actives 56% (n = 5,600) | AID 651744;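 active = mean loss of cell viability signal at or above a set limit, and enough replicates individually reaching it; inconclusive = meets only the mean limit or only the replicate share; inactive = meets neither condition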
Hits are given with their value; - = inactive; ? = inconclusive; . = not tested or not shown. The list is not random: actives were taken first. Their share in the collection is about 6.7%.

SMILES	C diff growth	T cruzi growth-1	Pf Dd2 inh	T cruzi growth-2	T cruzi growth-3	NIH3T3 tox	NIH3T3 tox 2
N#C[C@@H]1[C@H](c2ccc(C3=CCCCC3)cc2)[C@H](CO)N1C(=O)c1ccccn1	-	101	-	100	105	-	-
C[C@H]1CN([C@@H](C)CO)S(=O)(=O)c2ccc(C#CCC3CCCC3)cc2O[C@@H]1CN(C)C(=O)CC1CC1	-	121	-	103	113	-	105
COCCNC(=O)C[C@@H]1C[C@H]2c3cc(NC(=O)Nc4ccccc4)ccc3O[C@H]2[C@H](CO)O1	-	-	-	.	.	.	.
CN1C[C@H](O)COC[C@@H]2O[C@@H](CC(=O)N3CCN(c4ccccc4)CC3)CC[C@H]21	-	?	-	102	-	-	-
C[C@H]1CN([C@@H](C)CO)S(=O)(=O)c2ccc(-c3ccncc3)cc2O[C@@H]1CN(C)C(=O)c1cccc(F)c1	-	114	-	-	-	-	?
COc1cccc(-c2ccc3c(c2)O[C@H](CN(C)C(=O)C2CCCCC2)[C@@H](C)CN([C@H](C)CO)S3(=O)=O)c1	-	99.2	-	101.1	-	-	43.5
CO[C@H]1CN(C)C(=O)c2cc(NC(=O)C3CC3)ccc2OC[C@@H](C)N(C(=O)CN2CCOCC2)C[C@H]1C	.	-	-	.	.	.	.
COc1ccc2c3c([nH]c2c1)[C@H](CO)N(Cc1ccccc1)CC31CN(C(C)=O)C1	-	.	-	.	.	.	.
CCCN(C)C[C@H]1Oc2cc(C#Cc3ccncc3)ccc2S(=O)(=O)N([C@@H](C)CO)C[C@H]1C	-	.	-	.	.	.	.
C[C@H]1CN([C@@H](C)CO)S(=O)(=O)c2ccc(C#Cc3ccccc3F)cc2O[C@H]1CN(C)C(=O)Cc1ccccc1	-	125.3	-	109.1	-	-	103.1
COCC(=O)N1CC[C@@H]2[C@H]1c1cc(-c3cccc(F)c3)ccc1N(C)[C@@H]2CO	-	103	-	103	-	-	-
C[C@H](CO)N1C[C@H](C)[C@H](CN(C)C(=O)Nc2ccc(F)cc2)Oc2cc(-c3cccc(C(=O)N(C)C)c3)ccc2S1(=O)=O	-	-	-	.	.	.	.
N#C[C@H]1[C@@H](c2ccc(/C=C/c3ccccc3)cc2)[C@@H](CO)N1C(=O)C1CCCC1	-	?	-	95	-	-	27
CO[C@H]1CN(C)C(=O)c2cc(NC(C)=O)ccc2OC[C@H](C)N(Cc2ccccc2F)C[C@H]1C	.	-	-	.	.	.	.
CC(C)CC#Cc1ccc2c(c1)O[C@H](CN(C)Cc1ccccn1)[C@H](C)CN([C@H](C)CO)S2(=O)=O	.	115.5	-	106.1	-	-	107.3
COc1ccc(-c2ccc3c(c2)O[C@H](CN(C)C(=O)c2ccccc2F)[C@@H](C)CN([C@H](C)CO)S3(=O)=O)cc1	-	107.8	-	101.8	-	-	36.0
C/C=C/c1cnc2c(c1)C(=O)N([C@@H](C)CO)C[C@H](C)[C@H](CN(C)Cc1ccc(F)cc1)O2	-	114	-	-	-	-	48
C[C@H]1CN([C@@H](C)CO)C(=O)c2cccc(NC(=O)Nc3ccc(C(F)(F)F)cc3)c2O[C@H]1CN(C)S(=O)(=O)c1cccs1	-	-	-	.	.	.	.
COc1ccc(CN(C)C[C@H]2OCCCC[C@H](C)Oc3ccc(NC(=O)Nc4ccc(C(F)(F)F)cc4)cc3C(=O)N([C@H](C)CO)C[C@H]2C)cc1	-	-	-	.	.	.	.
CO[C@@H]1CN(C)C(=O)c2ccc(NC(=O)CC(F)(F)F)cc2OC[C@H](C)N(C(=O)c2ccccc2F)C[C@H]1C	-	.	-	.	.	.	.
CCN1[C@H](C(=O)Nc2ccccc2)[C@@H](CO)[C@@H]2Cn3c(ccc(-c4ccncc4)c3=O)[C@@H]21	-	-	-	.	.	.	.
C/C=C/c1cnc2c(c1)C(=O)N([C@H](C)CO)C[C@@H](C)[C@H](CN(C)S(=O)(=O)c1ccccc1F)O2	-	.	-	.	.	.	.
Cc1noc(C)c1NC(=O)Nc1cccc2c1O[C@@H](CN(C)Cc1ccncc1)[C@@H](C)CN([C@@H](C)CO)C2=O	-	-	-	.	.	.	.
CC(C)CC#Cc1ccc2c(c1)O[C@@H](CN(C)Cc1ccccc1F)[C@@H](C)CN([C@@H](C)CO)S2(=O)=O	.	127.0	-	-	112.0	-	104.8
C[C@H](CO)N1C[C@H](C)[C@H](CN(C)Cc2cccnc2)Oc2cc(C3=CCCC3)ccc2S1(=O)=O	-	-	-	.	.	.	.
SMILES	C diff growth	T cruzi growth-1	Pf Dd2 inh	T cruzi growth-2	T cruzi growth-3	NIH3T3 tox	NIH3T3 tox 2
COc1ccc(NC(=O)Nc2ccc3c(c2)C(=O)N([C@H](C)CO)C[C@H](C)[C@@H](CN(C)C(=O)Nc2c(C)noc2C)OCCCC[C@H](C)O3)cc1	-	-	-	.	.	.	.
C[C@H]1CN([C@@H](C)CO)C(=O)c2cc(NC(=O)CCN3CCOCC3)ccc2O[C@@H]1CN(C)Cc1ccc(C(F)(F)F)cc1	-	-	-	.	.	.	.
COc1ccccc1S(=O)(=O)N(C)C[C@H]1OCc2cn(nn2)CCCC(=O)N([C@H](C)CO)C[C@H]1C	.	-	-	.	.	.	.
C[C@@H]1CCCCO[C@@H](CN(C)C(=O)Nc2ccc3c(c2)OCO3)[C@@H](C)CN([C@H](C)CO)C(=O)c2cc(NC(=O)Nc3ccc(F)cc3)ccc2O1	-	-	-	.	.	.	.
CCC(=O)Nc1ccc2c(c1)OC[C@@H](C)N(CCc1ccccc1)C[C@H](C)[C@@H](OC)CN(C)C2=O	.	-	-	.	.	.	.
C[C@@H]1CCCCO[C@@H](CN(C)S(=O)(=O)c2ccc(F)cc2)[C@@H](C)CN([C@H](C)CO)C(=O)c2cc(NS(=O)(=O)c3ccc(Cl)cc3)ccc2O1	-	-	-	.	.	.	.
CCCNC(=O)[C@@H]1N[C@@H]2c3ccc(-c4cccc(F)c4)c(=O)n3C[C@@H]2[C@H]1CO	-	-	-	.	.	.	.
C[C@H](CO)N1C[C@H](C)[C@@H](CN(C)C)Oc2cc(C#Cc3ccncc3)ccc2S1(=O)=O	-	-	-	.	.	.	.
C[C@H](NC(=O)C[C@H]1C[C@@H]2c3cc(NC(=O)Cc4ccncc4)ccc3O[C@@H]2[C@@H](CO)O1)c1ccccc1	.	-	-	.	.	.	.
C[C@H]1CN([C@@H](C)CO)C(=O)c2cc(-c3ccncc3)cnc2O[C@@H]1CN(C)Cc1cccnc1	-	-	-	.	.	.	.
C[C@H](NC(=O)C[C@H]1C=C[C@H](NC(=O)C2CCOCC2)[C@H](CO)O1)c1ccccc1	-	98	-	-	-	-	-
CCCN1C[C@H](C)[C@@H](OC)CN(C)C(=O)c2ccc(NC(=O)C3CCC3)cc2OC[C@@H]1C	.	-	-	.	.	.	.
Cc1ccccc1S(=O)(=O)N1[C@@H](C#N)[C@H](c2ccc(-c3ccccc3)cc2)[C@@H]1CO	-	102	-	-	-	-	-
O=C(C[C@H]1C[C@@H]2c3cc(NC(=O)C4CCOCC4)ccc3O[C@@H]2[C@@H](CO)O1)NC1CCCC1	.	-	-	.	.	.	.
